Inconclusive results are not listed. Calls of active or inactive are those of the source. Calls follow the shape of the dose curve; as a rule, active = well fitted inhibition curve with a large enough effect; inconclusive = small, poorly fitted or top-dose-only effect; inactive = flat fitted curve, though single readings scatter.
Tests used:
Assay in all cases: qHTS profiling for inhibitors of Plasmodium falciparum proliferation (AID 504749); also: nearly all actives have a fitted effect of over 60% in size
Conditions in all cases: P. falciparum in erythrocytes, SYBR Green DNA, 72 h; series mostly up to 28.7 µM
CP262 = system: CP262
Summary of the method: (§1)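 Fluorescence of SYBR Green-bound parasite DNA, read at 485/535 nm, served as the growth measure. Infected erythrocytes were cultured with compound 72 h; artemisinin (0.29 uM) and DMSO wells defined the normalization range.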

CP265 = system: CP265
Summary of the method: as §1

CP266 = system: CP266
Summary of the method: as §1

CP268 = system: CP268
Summary of the method: as §1

CP269 = system: CP269
Summary of the method: as §1

CP286 = system: CP286
Summary of the method: as §1

CP291 = system: CP291
Summary of the method: as §1

CP297 = system: CP297
Summary of the method: as §1

CP305 = system: CP305
Summary of the method: as §1

CP315 = system: CP315
Summary of the method: as §1

CP325 = system: CP325
Summary of the method: as §1

CP335 = system: CP335
Summary of the method: as §1

DFO2036 = system: DFO2036
Summary of the method: as §1

DIV14 = system: DIV14
Summary of the method: as §1

DIV17 = system: DIV17
Summary of the method: as §1

DIV30 = system: DIV30
Summary of the method: as §1

Dd2 = system: Dd2
Summary of the method: as §1

ECU = system: ECU
Summary of the method: as §1

FAB9 = system: FAB9
Summary of the method: as §1

GB4 = system: GB4
Summary of the method: as §1

HB3 = system: HB3
Summary of the method: as §1

ICS = system: ICS
Summary of the method: as §1

JCK = system: JCK
Summary of the method: as §1

N140 = system: N140
Summary of the method: as §1

P93_24 = system: P93_24
Summary of the method: as §1

P94_40 = system: P94_40
Summary of the method: as §1

PAD = system: PAD
Summary of the method: as §1

PC15 = system: PC15
Summary of the method: as §1

PC26 = system: PC26
Summary of the method: as §1

PC49 = system: PC49
Summary of the method: as §1

SC27B = system: SC27B
Summary of the method: as §1

TAB109 = system: TAB109
Summary of the method: as §1

TAB113 = system: TAB113
Summary of the method: as §1

TAB165 = system: TAB165
Summary of the method: as §1

W2 = system: W2
Summary of the method: as §1

Measured: Potency
Potency is read from the fitted curve at half-maximal effect.

CC[C@]1([C@H]2O[C@@H]([C@@H]3O[C@](O)(CO)[C@@H](C)C[C@H]3C)C[C@H]2C)CC[C@@H]([C@]2(C)CC[C@@]3(C[C@@H](O)[C@@H](C)[C@@H]([C@H](C)[C@H](OC)[C@H](C)C(=O)O)O3)O2)O1
active: CP262 26.9 nM | CP265 31.6 nM | CP266 53.6 nM | CP268 37.9 nM | CP269 33.8 nM | CP286 22.4 nM | CP291 19 nM | CP297 33.8 nM | CP305 33.8 nM | CP315 33.8 nM | CP325 30.1 nM | CP335 19 nM | DFO2036 35.5 nM | DIV14 33.8 nM | DIV17 26.9 nM | DIV30 37.9 nM | Dd2 39.8 nM | ECU 50.1 nM | FAB9 70.8 nM | GB4 26.9 nM | HB3 44.7 nM | ICS 20 nM | JCK 70.8 nM | N140 39.8 nM | P93_24 44.7 nM | P94_40 25.1 nM | PAD 63.1 nM | PC15 56.2 nM | PC26 23.9 nM | PC49 70.8 nM | SC27B 50.1 nM | TAB109 31.6 nM | TAB113 50.1 nM | TAB165 112 nM | W2 19 nM

— PubChem BioAssay (NCATS)
